In all, about 190,000 compounds went through this assay and about 810 (0.43%) were called active. The sample holds actives, similar compounds and a random draw of the others, so the mix is not that of the screen. Unmarked numbers belong to inactive results. No stated cut-off is given here; in the data, active means inhibition above about 50%; inactive means the rest.

The experiment deals with Mannose-6-phosphate isomerase (Homo sapiens) (UniProt P34949). The experiment in a line: MPI enzyme activity inhibition – biochemical, fluorescence intensity, coupled assay, primary screen (AID 1209).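 Further: plate controls were DMSO vehicle for no effect and wells lacking substrate for full effect.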 Particulars: purified PMI enzyme, at 20 µM, stronger effect = higher value.
Mannose-6-phosphate isomerase (Homo sapiens), sequence (P34949 whole entry, looked up): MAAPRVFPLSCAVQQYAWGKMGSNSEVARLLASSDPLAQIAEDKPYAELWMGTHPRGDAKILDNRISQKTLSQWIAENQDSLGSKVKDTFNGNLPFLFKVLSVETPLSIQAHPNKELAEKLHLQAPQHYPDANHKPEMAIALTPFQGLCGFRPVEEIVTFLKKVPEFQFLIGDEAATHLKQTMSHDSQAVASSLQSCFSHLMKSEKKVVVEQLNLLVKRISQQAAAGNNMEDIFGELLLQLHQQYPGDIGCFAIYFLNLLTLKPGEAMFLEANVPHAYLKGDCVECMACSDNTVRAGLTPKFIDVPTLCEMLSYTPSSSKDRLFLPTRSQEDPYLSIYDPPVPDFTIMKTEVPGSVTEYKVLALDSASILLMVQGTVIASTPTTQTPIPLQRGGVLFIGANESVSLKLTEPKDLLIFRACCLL
For the molecule `CCOC(=O)Cc1csc(NC(=O)c2c(O)c3ccccc3n(C)c2=O)n1`, the inhibition is 7.5%.

As for `FC(F)(F)c1cccc(Cn2c3[n+](c4ccc(C(F)(F)F)cc42)CCCCC3)c1`, the inhibition is 1.3%.

Take `NC(=O)[C@@H]1CCNc2c(I)cc([N+](=O)[O-])cc2C(=O)N[C@@H](CO)C(=O)N[C@@H](Cc2ccc(O)cc2)C(=O)N1`: the inhibition is -42.9%.

For the molecule `O=c1[nH]c2cc3c(cc2cc1C(c1nnnn1C1CCCC1)N1CCCc2ccccc21)OCCO3` (configuration not stated), the inhibition is 12.8%.

Turning to `CN1CCN(NC(=S)Nc2ccc(OC(F)F)cc2)CC1`, the inhibition was -15.1%.

`CC(=O)c1c(OC(=O)c2ccco2)c2ccccc2n1C`: the inhibition is 4%.

Take `Oc1c(Cl)cc(Cl)c2c1NCCC2`: the inhibition is 61.2% (active).

Turning to `COc1ccccc1C(OC(=O)c1cccs1)C(=O)NCc1ccco1` (configuration not stated), the inhibition is -1.9%.

Turning to `CC(=O)Nc1cc2nn(-c3ccccc3)nc2cc1Cl`, the inhibition was 0.2%.

For the molecule `O=C(NC1CCCCC1)C(c1ccc(O)c(O)c1)N(C(=O)Cn1nnc2ccccc21)c1cccc(O)c1` (configuration not stated), the inhibition was 47.5%.

Take `CCCC(=O)Nc1ccc(C(=O)Nc2ccc([N+](=O)[O-])cc2OC)cc1`: the inhibition was -20.7%.

Turning to `Cc1cc(=O)c2c(O)c(O)ccc2o1`, the inhibition was 77.7% (active).

For the molecule `Cc1nc2ccccc2c(C)c1C(=O)c1ccccc1`, the inhibition is -1.1%.

For `O=[N+]([O-])c1c(NCCO)cc(N2CCC3(CC2)OCCO3)c2nonc12`, the inhibition is 60.3% (active).

On to `Cc1ccc(C(C(=O)NC2CCCCC2)N2CCC3(CC2)OCCO3)cc1` (configuration not stated), for which the inhibition was 1.6%.

Consider `Oc1ccc(/C=N/N(Cc2ccccc2)c2ccccc2)c(O)c1O`, for which the inhibition was 76.6% (active).

As for `O=C(CCN1CCCCC1)c1ccc2c(c1)OCCO2`, the inhibition is 36.1%.

`CCc1ccc(C(=O)COC(=O)c2n[nH]c3ccccc23)cc1`: the inhibition is -0.2%.

Take `CC1(C)CC(=O)C(C2=NC(C)(C)Cc3ccccc32)=C(O)C1`: the inhibition was -4%.

For `Cc1ccc(/C=N\NC(=O)C2COc3cc4ccccc4cc3O2)o1` (configuration not stated), the inhibition is 5%.

Regarding `CC(C)CN(C(=O)CN1CCC(C)CC1)c1c(N)n(CC(C)C)c(=O)[nH]c1=O`, the inhibition is -5.2%.

With `CCOc1ccc(-c2[nH]nc3c2C(c2ccc(O)cc2)C(C#N)=C(N)O3)cc1` (configuration not stated), the inhibition is 27.8%.

Regarding `COc1ccc(-n2ccnc2SCC(=O)NC2CCCC2)c(OC)c1`, the inhibition was -3.3%.

For `N#CC1=C2SCN(Cc3ccco3)CN2C(=O)CC1c1ccc(Cl)cc1` (configuration not stated), the inhibition was 28.7%.

Consider `c1ccc(CCc2nn3c(Cc4ccccc4)nnc3s2)cc1`, for which the inhibition was 38.2%.

Take `CN(Cc1ccccc1)C(=O)COC(=O)c1ccc(Cl)c(N)c1`: the inhibition is 9.3%.

As to `Cc1cccc(C)c1-n1cccc1/C=C1\SC(=S)N(c2cccc(C(=O)O)c2)C1=O`, the inhibition is 1.3%.

Take `COc1ccc(OCCCNCCc2ccccc2)cc1`: the inhibition is -2.5%.

As to `CCOC(=O)c1ccc(CC(=O)c2ccc(O)c(O)c2O)o1`, the inhibition is 75% (active).

Regarding `NC(=O)CSc1nnc(C2CC2)n1-c1ccccc1`, the inhibition was -7.8%.

As for `c1ccc(-c2csc(Nc3ncccn3)n2)cc1`, the inhibition was -2.2%.

As to `O=C(Nc1ccc(N2CCN(c3ccccc3)CC2)c(F)c1)C1CC1`, the inhibition is -5.7%.

For `COC(=O)c1ccc2c(c1)C(C)(C)C(/C=C/c1ccc(OC)c(OC)c1OC)=[N+]2C`, the inhibition was 91.8% (active).

As to `CCCn1nc(C(=O)NC2CCCc3ccccc32)c2ccccc2c1=O` (configuration not stated), the inhibition is 6.9%.

As to `CCOC(=O)c1c(NC(=S)Nc2cc([N+](=O)[O-])ccc2OC)sc2c1CCCCC2`, the inhibition is 28.1%.

Turning to `CCN1C(=O)c2cccc3c(S(=O)(=O)Nc4ccccc4)ccc1c23`, the inhibition is -1%.

In the case of `CN(C)NC(=S)Nc1ccc2nc(-c3ccccn3)c(-c3ccccn3)nc2c1`, the inhibition was -8.4%.

`Cn1c(=O)c(=O)n(C)c2cc(S(=O)(=O)N3CCC(Cc4ccccc4)CC3)ccc21`: the inhibition is 0.3%.

For the molecule `Nc1cnn(Cc2ccccc2F)c1`, the inhibition was 18.2%.

With `O=C(CN1CCN(Cc2ccccc2)CC1)N1CCCCCC1`, the inhibition is 60.7% (active).

In the case of `COc1ccc(N/C=C2\CCc3ccccc3C2=O)cc1`, the inhibition is 97.9% (active).

Regarding `NC(=S)N/N=C\c1c2ccccc2cc2ccccc12`, the inhibition is -64.6%.

As to `COc1ccccc1NC(=O)c1ccc(NS(=O)(=O)c2ccc(F)c(F)c2F)cc1`, the inhibition was -19.3%.

Take `COc1ccc(NC(=O)C(c2ccccc2)N(C)C(=O)CNC(C)=O)cc1` (configuration not stated): the inhibition is -1.1%.

`COc1ccc(/C=N/Nc2cc(N3CCCC3)nc(N3CCCC3)n2)cc1`: the inhibition is 32%.

Turning to `Cc1cccc(C(=O)NC2CC3CCCC(C2)N3S(=O)(=O)c2ccccc2)c1` (configuration not stated), the inhibition is 12.2%.

On to `COc1cc(-c2nnco2)cc(OC)c1OC`, for which the inhibition is 15%.

For the molecule `Nc1nc(-c2ccccc2)c(-c2ccccc2)s1`, the inhibition is -1.1%.

As for `O=C(OCc1cnc(Cl)s1)c1cccc(Cl)c1`, the inhibition is 10.3%.

For the molecule `COc1ccc(C2CC2/C(C)=N/OC(=O)c2cccs2)cc1` (configuration not stated), the inhibition was -5.4%.

With `COc1ccc2c(=O)c(-c3ccccc3)coc2c1`, the inhibition is 52.5% (active).

Take `C(=C\c1ccccc1)/C=N/Nc1nc(N2CCOCC2)nc(N2CCOCC2)n1`: the inhibition was -1.4%.

`Cc1ccc2cc(CN(CC3CCCO3)C(=S)NCc3ccco3)c(=O)[nH]c2c1` (configuration not stated): the inhibition is 54.6% (active).

Turning to `Oc1ccc(C(=S)N2CCN(c3cccc(Cl)c3)CC2)cc1`, the inhibition was 59.2% (active).

With `O=C(NC1CCCCCCC1)c1ccc2c(c1)N(Cc1ccc(F)cc1)C(=O)CS2=O` (configuration not stated), the inhibition is 0.6%.

Consider `CN=c1scc(-c2ccccc2F)n1/N=C/c1ccc(O)c(O)c1O`, for which the inhibition is 70.6% (active).

On to `CCOc1cccc2cc(C(C)=O)oc12`, for which the inhibition was -14.2%.

For the molecule `CC(C)CC(=O)N1CCN(Cc2ccc3c(c2)OCO3)CC1`, the inhibition is 3.6%.

Take `O=C(COC(=O)C(Cc1ccccc1)NC(=O)c1ccccc1)c1ccccc1` (configuration not stated): the inhibition is 6.8%.

For `O=C1/C(=C/c2cccnc2)SC(=NCc2ccccc2)N1Cc1ccccc1`, the inhibition was 7.3%.

With `O=C(Cn1nnc(-c2ccccc2)n1)OC1CCOC1=O` (configuration not stated), the inhibition is -0.6%.

Regarding `CCC1(C)Cc2[nH]c(=O)c(C#N)cc2CO1` (configuration not stated), the inhibition is 2.9%.

For the molecule `Cc1cccc(-n2c(Cc3ccccc3)nnc2SCC(=O)N2CCOCC2)c1`, the inhibition is -6.7%.

Consider `COC(=O)c1cc(=O)nc2sc(-c3cccs3)nn12`, for which the inhibition was 7.5%.

Take `CCc1c(C)sc(NC(=O)Cn2nc(C(F)(F)F)c3c2CCCC3)c1C#N`: the inhibition is 15.3%.

For the molecule `Cc1cc(C)c(O)c(N)c1`, the inhibition is 33.4%.

On to `Cc1cc(N2CCOCC2)nc2ccc(NC(=O)C3CCC(C)CC3)cc12` (configuration not stated), for which the inhibition was -6%.

For `COc1ccc(N(CC(=O)N/N=C/c2ccc(-c3ccc([N+](=O)[O-])cc3)o2)S(=O)(=O)c2ccc(C)cc2)cc1`, the inhibition is -2.3%.

Turning to `c1ccc(-c2ccc(C3=Nn4c(Cn5nnc6ccccc65)nnc4SC3)cc2)cc1`, the inhibition is 50.3% (active).

In the case of `Cc1oc2cc(O)ccc2c(=O)c1-c1cnn(-c2ccccc2)c1`, the inhibition is -5.2%.

As for `O=C(CN1C(=O)COc2ccccc21)NCCCN1CCN(Cc2ccccc2)CC1`, the inhibition is 4.6%.

For the molecule `Cc1cc(/N=C/N(C)C)on1`, the inhibition was 4.8%.

On to `OCCN1CCN(C(c2cccs2)c2ccc3cccnc3c2O)CC1` (configuration not stated), for which the inhibition is 50.8% (active).

With `Cc1ccc(-n2nc3c4c(cccc4c2=O)-c2ccccc2-3)cc1`, the inhibition is 14.2%.

Regarding `COC(=O)c1c(-c2ccccc2)csc1NC(=O)C1CC=CCC1C(=O)O` (configuration not stated), the inhibition is -6.8%.

In the case of `CC(=O)c1c(C(=O)O)[nH]c(C(=O)O)c1C`, the inhibition is 108% (active).

For `Cc1ccc(NS(=O)(=O)c2cc(NC(=O)c3ccc4c(c3)NC(=O)CS4)ccc2Cl)c(C)c1`, the inhibition was 59.3% (active).

In the case of `CCOc1ccc(CCNC(=O)CSc2nn(-c3ccc(C)c(Cl)c3)c(=S)s2)cc1OCC`, the inhibition was 8.9%.

Consider `COc1cc2nc(NC(=O)c3ccc(Cl)cc3)[nH]c(=O)c2cc1OC`, for which the inhibition is 25.5%.

For the molecule `CCCCNc1cc(NC(C)=O)cc2cc(OC)c(OC)cc12`, the inhibition is 53.3% (active).

Turning to `N#Cc1ccc(NC(=S)NC(=O)CCc2ccc(S(=O)(=O)N3CCOCC3)cc2)cc1`, the inhibition is 8.9%.

On to `C(=N/n1c2ccccc2c2ccccc21)/c1ccco1`, for which the inhibition is 18.5%.

Regarding `O=C(N/C(=C\c1cccc([N+](=O)[O-])c1)C(=O)N1CCOCC1)c1ccc([N+](=O)[O-])cc1`, the inhibition is 12.3%.

Turning to `CCOC(=O)c1cc(-c2ccccc2)sc1NC(=O)c1ccc(OC)cc1`, the inhibition is 68.2% (active).

As to `CCOC(=O)c1cnc2c(ccc3ccccc32)c1NCCO`, the inhibition is 103% (active).

Turning to `Cc1cc(-c2ccc(N3C(=O)CCC3=O)c(C)c2)ccc1N1C(=O)CCC1=O`, the inhibition was 1.5%.

Regarding `Cc1ccc(O)c(/C=N/NC(=O)c2[nH]ncc2Br)c1`, the inhibition was -11.3%.

As to `Cc1cccc(/C(N)=N/OC(=O)C23CC4CC(CC(C4)C2)C3)c1`, the inhibition was 9%.

For `CCn1c(SCC(=O)N2CCCc3ccccc32)nnc1-c1ccoc1C`, the inhibition was -2.9%.

With `O=C(NNC(=O)c1cc(OCC(F)(F)F)ccc1OCC(F)(F)F)c1ccc(Cl)c(Cl)c1`, the inhibition is 16.5%.

Turning to `CCN(CC)C(=O)CSc1nnc(COc2ccc(OC)cc2)n1N`, the inhibition is 1.7%.

On to `Cc1ccc(C(=O)N(C)c2ccc(OCC(=O)N3c4ccc(C)cc4C4CN(C)CCC43)cc2)cc1` (configuration not stated), for which the inhibition is 1.9%.

On to `COc1ccc([N+](=O)[O-])cc1NC(=O)CCN1CCN(C)CC1`, for which the inhibition was -0.2%.

Consider `COc1cc2c(C(=O)OCCN(C)C)c(CSc3ccccc3)n(C)c2cc1Br`, for which the inhibition was 3.3%.

`Cc1c(Br)c(=O)oc2c(Br)c(O)ccc12`: the inhibition is -26.1%.

Consider `O=c1oc2ccccc2c(O)c1C=NCc1ccccn1`, for which the inhibition was 5.9%.

For `COc1cccc(S(=O)(=O)N2CCOCC2)c1`, the inhibition is 1.2%.

By inhibition is commonly meant the drop in the measured response relative to a control, in per cent.

Values taken from PubChem BioAssay AID1209 (Sanford-Burnham Center for Chemical Genomics, 2008).
